The values that follow come from PubChem BioAssay (NCI).

Compounds without any hit were thinned out: in the full panel of roughly 83,000, 20% have a hit.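 In brief: 96-well plates, 48 h treatment, single concentration, percent growth endpoint.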 Values without a mark were called inactive. The source made the active and inactive calls. The calls were made as follows: active = growth percent below 10; inactive = the rest.

Some test systems named below: T-47D breast; BT-549 breast; MDA-MB-435 melanoma; SW-620 colon; MCF7 breast; HCT-116 colon; HCC-2998 colon; KM12 colon.
What all share (assay): NCI-60 one-dose screen, 48 h (100 = growth as untreated, 0 = no growth, -100 = all killed)
Holding throughout (settings): 10 µM unless noted

As to `CC(C)CSc1oc(-c2ccccc2)nc1S(=O)(=O)c1ccccc1`, the growth in the assay on T-47D breast is 62.4%; in the assay with BT-549 breast, 102%; in the assay with MDA-MB-435 melanoma, 105%; in the assay with SW-620 colon, 97.2%; in the assay with MCF7 breast, 92.3%; in the assay with HCT-116 colon, 81.9%. The growth in the assay with HCC-2998 colon is 100%; with KM12 colon it was 96%.
With `COc1ccc2c(c1)c(-c1nonc1-c1cn(C)c3ccc(OC)cc13)cn2C`, the growth with T-47D breast was 38.6%; in the assay with BT-549 breast it was 45.7%; in the assay on MDA-MB-435 melanoma, -25.4% (active); with SW-620 colon it was 16.3%; in the assay with MCF7 breast it was 20.7%; with HCT-116 colon, 19.2%. Moreover, the growth in the assay with HCC-2998 colon is 65.7%; with KM12 colon, 25.8%.
For `COc1cc(-c2cc(-c3ccc(Nc4ncnc5cc(Cl)ccc45)cc3)nc(N3CCN(C)CC3)n2)cc(OC)c1OC`, the growth is 99.3% with T-47D breast; 94.5% with BT-549 breast; 102% in the assay with MDA-MB-435 melanoma; 72.4% in the assay on SW-620 colon; 53.8% in the assay on MCF7 breast; 64% in the assay with HCT-116 colon. Further, the growth with HCC-2998 colon was 110%; in the assay with KM12 colon it was 86.1%.
Take `O=C(N/N=C/c1ccc([N+](=O)[O-])cc1)c1ccc2nc(-c3ccc(Cl)cc3)[nH]c2c1`: the growth in the assay on T-47D breast is 10.5%; in the assay with BT-549 breast, 14%; with MDA-MB-435 melanoma, 47.6%; with SW-620 colon it was 12.7%; in the assay with MCF7 breast, 0.723% (active); with HCT-116 colon, 14.6%. The growth in the assay on HCC-2998 colon was 14.9%; in the assay on KM12 colon, 13%.
Consider `O=c1oc2c(cnc3ccccc32)cc1-c1cccs1`, for which the growth is 95.9% in the assay with T-47D breast; 96.9% in the assay with BT-549 breast; 103% in the assay on MDA-MB-435 melanoma; 103% in the assay with SW-620 colon; 98.1% in the assay with MCF7 breast; 91.1% with HCT-116 colon. Besides, the growth in the assay on HCC-2998 colon was 117%; in the assay on KM12 colon, 105%.
`Oc1c(I)cc(-c2nc3ccccc3s2)cc1CN(Cc1ccccn1)Cc1ccccn1`: the growth in the assay on T-47D breast was 17%; with BT-549 breast it was 22%; in the assay with MDA-MB-435 melanoma it was 33.3%; in the assay on SW-620 colon, 21.3%; in the assay on MCF7 breast, 13.7%; in the assay on HCT-116 colon, 16.1%. Also, the growth was 9.25% (active) in the assay with HCC-2998 colon and 28.4% in the assay with KM12 colon.
Consider `CC(=O)N(Cc1ccccc1)c1nc2ccc(O)c(CN(C)C)c2s1`, for which the growth in the assay on T-47D breast is 85.2%; in the assay with BT-549 breast it was 96.6%; in the assay with MDA-MB-435 melanoma it was 99.7%; in the assay with SW-620 colon, 94.7%; in the assay on MCF7 breast it was 87.8%; with HCT-116 colon, 102%. Further, the growth was 105% in the assay on HCC-2998 colon and 102% in the assay on KM12 colon.
Take `NC(=S)N/N=C/c1cn(-c2ccccc2)nc1-c1cc2ccccc2oc1=O`: the growth was 47.8% in the assay with T-47D breast; 42.5% in the assay on BT-549 breast; -47.5% (active) with MDA-MB-435 melanoma; 22.7% in the assay with SW-620 colon; 33.3% with MCF7 breast; 27.2% in the assay on HCT-116 colon. Moreover, the growth with HCC-2998 colon was 88.4%; in the assay on KM12 colon, 30.9%.
With `OC(c1ccccc1)(c1ccccc1)c1ccccc1-c1ccccc1`, the growth in the assay on T-47D breast is 69.8%; in the assay on BT-549 breast, 104%; in the assay on MDA-MB-435 melanoma, 108%; with SW-620 colon, 82.4%; in the assay on MCF7 breast it was 83.5%; in the assay on HCT-116 colon it was 72.1%. Also, the growth was 88.5% in the assay with HCC-2998 colon and 93.6% with KM12 colon.
Regarding `COc1ccc(OC)c(Nc2nnc(-c3ccc(Cl)cc3)o2)c1`, the growth in the assay on T-47D breast is 59.9%; with BT-549 breast, 81.9%; in the assay with MDA-MB-435 melanoma it was 84.6%; with SW-620 colon, 86.2%; with MCF7 breast it was 91.6%; in the assay on HCT-116 colon it was 31.1%. Also, the growth with HCC-2998 colon was 104%; in the assay with KM12 colon, 66.4%.
As to `CCCCCCC(CCCC)COC(=O)c1ccc(Cl)cc1` (stereo not drawn), the growth in the assay with T-47D breast was 103%; with BT-549 breast it was 107%; with MDA-MB-435 melanoma, 107%; in the assay on SW-620 colon, 109%; with MCF7 breast, 101%; in the assay with HCT-116 colon, 104%. Also, the growth with HCC-2998 colon was 121%; with KM12 colon, 108%.
In the case of `COc1cc2cc(NCc3ccc(OC(F)F)cc3)nc(C)c2cc1OC`, the growth with T-47D breast is 71.1%; in the assay with BT-549 breast, 71.8%; in the assay with MDA-MB-435 melanoma it was 68.4%; with SW-620 colon, 47.9%; in the assay on MCF7 breast, 86.1%; in the assay on HCT-116 colon, 37.3%. The figures for the growth in the assay with HCC-2998 colon and in the assay on KM12 colon were 78.2% and 82.8%, respectively.
For the compound `CCCCCCCCn1ccc2cc(NC(=O)Cn3cc(CN4CCCCCC4)nn3)ccc21`, the growth in the assay on T-47D breast was -47.4% (active); in the assay on BT-549 breast, 96.8%; in the assay with MDA-MB-435 melanoma, -85.3% (active); in the assay on SW-620 colon, -78.3% (active); in the assay with MCF7 breast it was -23.2% (active); with HCT-116 colon, -77.3% (active). The growth was -80.9% (active) in the assay on HCC-2998 colon and -27.8% (active) in the assay with KM12 colon.
For the compound `CCCCCCCCn1ccc2cc(NC(=O)Cn3cc(CN4CCC(C)CC4)nn3)ccc21`, the growth in the assay on T-47D breast is 6.9% (active); with BT-549 breast, 78.1%; with MDA-MB-435 melanoma, -75.6% (active); in the assay with SW-620 colon, -72.1% (active); in the assay with MCF7 breast, 4.43% (active); with HCT-116 colon, -18.6% (active). Further, the growth in the assay with HCC-2998 colon was -78.8% (active); in the assay with KM12 colon, 4.72% (active).
As to `CS(=O)(=O)Nc1cc(-c2ccc3ncnc(Nc4ccc5c(cnn5Cc5cccnc5)c4)c3c2)cnc1Cl`, the growth was 0.364% (active) in the assay on T-47D breast; 17.1% in the assay on BT-549 breast; 53.9% with MDA-MB-435 melanoma; 66.8% with SW-620 colon; 15.2% with MCF7 breast; 69.8% in the assay with HCT-116 colon. Also, the growth in the assay with HCC-2998 colon was 65.7%; with KM12 colon it was 82.9%.
As to `COc1ccc(C2=CN3CC=CCC3CC2=O)cc1` (stereo not drawn), the growth was 90.6% with T-47D breast; 90.7% in the assay on BT-549 breast; 106% in the assay on MDA-MB-435 melanoma; 101% in the assay with SW-620 colon; 105% in the assay with MCF7 breast; 93.1% in the assay on HCT-116 colon. Besides, the growth in the assay with HCC-2998 colon is 100%; with KM12 colon, 104%.
